The values that follow come from PubChem BioAssay AID651640 (Broad Institute, 2012).

Where “and” joins values, the source holds several entries; their conditions need not be identical. Equal entries are not always repeated. About 6,000 (1.7%) of roughly 350,000 compounds were called active. Inconclusive results (about 5%) are left out. Cut-off read from the data, not from the text of the source: active = CPE inhibition above about 20% (passing the limit was not always enough); inconclusive = no clear call, values can overlap the other calls; tested in BHK-21 cells. Shown is part of a subset that was picked to be rich in actives.

The experiment is described as follows: protection of cells from dengue 2 killing – plate reader, single concentration, primary screen (AID 651640).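 Note: 0% = median of neutral control wells and 100% = median of positive control wells.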 The conditions noted are these: DENV2-infected cells, cytopathic effect rescue, at 9.99 µM, stronger effect = higher value. In general terms: Damage to the host cells serves as the signal in cytopathic effect assays.
As to `Cn1cnc(S(=O)(=O)N2C[C@H](O)COC[C@@H]3O[C@H](CC(=O)NCc4cccc(F)c4)CC[C@H]32)c1`, the CPE inhibition is -0.815% (inactive).

With `Cc1noc(C)c1S(=O)(=O)N(C)C[C@@H]1OCCCC[C@H](C)Oc2ccc(NC(=O)NC(C)C)cc2C(=O)N([C@H](C)CO)C[C@@H]1C`, the CPE inhibition is 51.8% (active). On to `COc1cccc(-c2ccc3c(c2)O[C@H](CN(C)C(=O)C2CCOCC2)[C@H](C)CN([C@H](C)CO)S3(=O)=O)c1`, for which the CPE inhibition is -2.8% (inactive). For the compound `COCC(=O)Nc1ccc2c(c1)[C@@H]1C[C@@H](CC(=O)N3CCN(C)CC3)O[C@H](CO)[C@@H]1O2`, the CPE inhibition was 2.6% (inactive). For the compound `Cc1ccc([C@@H]2CC=C(C(=O)O)[C@H](c3cccc(Cl)c3)N2S(=O)(=O)c2ccc(C)cc2)cc1`, the CPE inhibition is 42.3% (active). As for `COc1cc(F)c(C2=CC(=O)CC(C)(C)C2)cc1F`, the figure is 26.9% (active); as for `C[C@@H]1CN([C@@H](C)CO)C(=O)c2cccc(NC(=O)C3CCOCC3)c2O[C@H]1CN(C)C(=O)NC1CCCCC1`, -1.68% (inactive); as for `COc1ccc(NC(=O)Nc2ccc3c(c2)C(=O)N([C@H](C)CO)C[C@@H](C)[C@@H](CN(C)C(=O)NC(C)C)OCCCC[C@H](C)O3)cc1`, 4.29% (inactive). For the compound `C/C=C/c1ccccc1[C@H]1[C@@H](C#N)N(c2nc(CC)cs2)[C@@H]1CO`, the CPE inhibition is -4.18% (inactive). Consider `O=C(C[C@@H]1CC[C@@H](NC(=O)CC2CC2)[C@H](CO)O1)NCc1ccc(-c2ccccc2)cc1`, for which the CPE inhibition was 2.21% (inactive). In the case of `C[C@@H]1CCCCO[C@H](CN(C)C(=O)CCC(F)(F)F)[C@H](C)CN([C@H](C)CO)C(=O)c2cc(NC(=O)NC3CCCCC3)ccc2O1` it was 0.687% (inactive).

For `O=C(NNC(=O)c1ccccc1O)c1ccccc1O`, the CPE inhibition is 48.5% (active). Regarding `C[C@@H]1CN([C@H](C)CO)S(=O)(=O)c2ccc(C#CCC3CCCC3)cc2O[C@H]1CN(C)Cc1ccc(C(=O)O)cc1`, the CPE inhibition is 41.8% (active). In the case of `CCOC(=O)[C@H]1[C@H]2COc3ccc(Cl)cc3[C@@H]2N2C(=O)c3cc(C)ccc3NC(=O)[C@@]12C` it was 4.71% (inactive).

As for `C[C@@H]1CN([C@@H](C)CO)C(=O)c2cc(NC(=O)Nc3cccc4ccccc34)ccc2O[C@@H]1CN(C)Cc1ccc(-c2ccccc2)cc1`, the CPE inhibition is 6.66% (inactive). In the case of `O=C(C[C@H]1C[C@@H]2c3cc(NC(=O)CC4CC4)ccc3O[C@@H]2[C@@H](CO)O1)NCc1cc(F)ccc1F` it was -1.05% (inactive); in that of `CN(C)C(=O)[C@@H]1[C@@H](CO)[C@@H]2Cn3c(ccc(-c4ccccc4)c3=O)[C@@H]2N1CCC(F)(F)F`, 3.4% (inactive).

For the compound `COc1ccc(CCNC2=CC(=O)CC(C)(C)C2)cc1`, the CPE inhibition is 16.6% (inactive). On to `CC(C)NC(=O)N(C)C[C@@H]1Oc2ccc(NC(=O)Cn3cnnn3)cc2CC(=O)N([C@H](C)CO)C[C@H]1C`, for which the CPE inhibition is -6.63% (inactive). For `COC(=O)[C@]12C[C@H](CC(=O)N3CCN(C(=O)C4CC4)CC3)C(=O)N(Cc3ccc4c(c3)OCO4)C1=C[C@H](C(C)(C)C)O[C@@H]2C`, the CPE inhibition is 0.269% (inactive). On to `C/C=C/c1ccc(C2[C@H]3CNC[C@@H]2N3C(=O)Nc2ccc(F)cc2)cc1` (some centres not stated), for which the CPE inhibition was 0.029% (inactive) and 10.5% (inactive).

Take `O=C(Nc1ccccc1)N[C@@H]1CC[C@H](CCNS(=O)(=O)c2ccccc2F)O[C@@H]1CO`: the CPE inhibition is -0.044% (inactive).

With `COc1ccccc1C#Cc1ccc([C@@H]2[C@@H](CO)N(C(=O)C3CC3)[C@H]2C#N)cc1`, the CPE inhibition is 1.77% (inactive). In the case of `CN(C)c1ccc2c(c1)[C@H]1C[C@H](CC(=O)O)O[C@H](CO)[C@H]1O2` it was 0.102% (inactive); in that of `COCC#Cc1ccc([C@H]2[C@H](CO)N3CCCCN(Cc4ccncc4)C[C@@H]23)cc1`, 3.44% (inactive). In the case of `CN(C)C(=O)[C@@H]1[C@@H](CO)[C@@H]2Cn3c(cccc3=O)[C@H]1N2C(=O)c1ccc(F)cc1` it was 2.89% (inactive). As to `COc1cccc(C(=O)Nc2ccc3c(c2)C(=O)N(C)[C@H]2CC[C@H](CC(=O)N[C@@H](C)c4ccccc4)O[C@H]2CO3)c1`, the CPE inhibition is -3.06% (inactive). In the case of `COc1ccc(NC(=O)Nc2ccc3c(c2)C(=O)N([C@@H](C)CO)C[C@@H](C)[C@@H](CN(C)C(=O)CCCN(C)C)OCCCC[C@@H](C)O3)cc1`, the CPE inhibition was -1% (inactive). As to `O=C1CCC/C=C/C[C@@H](CC(=O)N(CCO)Cc2ccccc2)C(=O)NC[C@H](c2ccccc2)O1`, the CPE inhibition is 85.4% (active). For `O=C(C1CCCC1)N1[C@H](CO)[C@@H](c2ccccc2)C12CN(CCC(F)(F)F)C2`, the CPE inhibition is -3.05% (inactive).

As to `O=C(C1CCCCC1)N1CC2(C1)[C@H](c1ccccc1)[C@@H](CO)N2CCC(F)(F)F`, the CPE inhibition is 34.6% (active). Take `CO[C@@H]1CN(C)C(=O)c2cc(NC(C)=O)ccc2OC[C@H](C)N(C(=O)Cc2ccccn2)C[C@@H]1C`: the CPE inhibition was -0.178% (inactive). In the case of `C[C@H]1CN([C@@H](C)CO)C(=O)c2cc(NS(=O)(=O)c3cccs3)ccc2O[C@@H]1CN(C)C(=O)Nc1cccc2ccccc12` it was -2.31% (inactive); in that of `Cc1ccc2nc(-c3ccc(CN4CCC(n5cc(-c6ccccc6)[nH]c5=O)CC4)cc3)c(-c3ccccc3)nc2c1`, -12.7% (inactive). On to `Cc1noc(C)c1NC(=O)N(C)C[C@H]1Oc2ccc(NS(=O)(=O)c3ccc(Cl)cc3)cc2CC(=O)N([C@H](C)CO)C[C@@H]1C`, for which the CPE inhibition is -8.56% (inactive). In the case of `COc1ccc2c3c([nH]c2c1)[C@@H](CO)N(Cc1cc(F)ccc1F)CC31CCN(C(=O)C2CCC2)CC1` it was 8.85% (inactive); in that of `CCO[C@@H]1OC(C(=O)NCc2nc3ccccc3[nH]2)=C[C@H](C2CCCCC2)[C@H]1CCCO`, 5.22% (inactive); in that of `C[C@H]1CCCCO[C@@H](CN(C)Cc2ccc(C(F)(F)F)cc2)[C@@H](C)CN([C@@H](C)CO)C(=O)c2cc(NC(=O)Nc3ccccc3)ccc2O1`, -2.84% (inactive).

Consider `CCCNC(=O)C[C@@H]1CC[C@H]2[C@H](COc3ccc(NC(=O)c4ccc(Cl)cc4)cc3C(=O)N2C)O1`, for which the CPE inhibition was -2.04% (inactive).

For `O=C(c1ccc2c(c1)OCO2)N1CC(=O)N2[C@H](C1)[C@@H](c1ccc(C#Cc3ccccc3)cc1)[C@@H]2CO`, the CPE inhibition was 11.6% (inactive).

With `Cc1noc(C)c1S(=O)(=O)Nc1ccc2c(c1)CC(=O)N([C@@H](C)CO)C[C@@H](C)[C@@H](CN(C)C(=O)Nc1ccc(C(F)(F)F)cc1)O2`, the CPE inhibition was 46.5% (active). On to `COC(=O)[C@]12C[C@H](CC(=O)NCc3ccc(C)o3)C(=O)N(CCC3=CCCCC3)C1=C[C@H](C(C)(C)C)O[C@@H]2C`, for which the CPE inhibition was 13.9% (inactive).

Take `Cc1noc(C)c1NC(=O)Nc1ccc2c(c1)C(=O)N([C@H](C)CO)C[C@@H](C)[C@@H](CN(C)Cc1ccncc1)OCCCC[C@H](C)O2`: the CPE inhibition was 1.93% (inactive). `O=C(Cc1ccccn1)N[C@@H]1CC[C@H](CCn2cc(-c3ccc(F)cc3)nn2)O[C@@H]1CO`: the CPE inhibition is -1.64% (inactive). Turning to `Cc1ccccc1NC(=O)Cc1nc(COC(=O)c2cccnc2Cl)cs1`, the CPE inhibition is 5.7% (inactive).

As for `CCCC#Cc1ccc([C@H]2[C@H]3CN(Cc4cncnc4)CCCCN3[C@H]2CO)cc1`, the CPE inhibition is -10.9% (inactive). Turning to `O=C(Nc1cccc(Cl)c1)N1C[C@@H]2[C@H](c3ccccc31)[C@H](CO)N2Cc1ccncc1`, the CPE inhibition was -4.1% (inactive).

On to `C[C@H](CO)N1C[C@H](C)[C@H](CN(C)C(=O)C2CCC2)Oc2ncc(C#CCc3ccccc3)cc2C1=O`, for which the CPE inhibition was -7.04% (inactive). As for `CO[C@H]1CN(C)C(=O)c2ccc(NC(=O)c3cc(C)on3)cc2OC[C@@H](C)NC[C@@H]1C`, the figure is -4.45% (inactive); as for `COc1cccc(-c2ccc([C@H]3[C@H](CO)N4CCCCN(S(=O)(=O)c5cccs5)C[C@@H]34)cc2)c1`, -2.61% (inactive); as for `COc1ccc(C(=O)N2C[C@@H]3[C@H](c4ccccc42)[C@H](CO)N3Cc2ccc3c(c2)OCO3)cc1`, -6.95% (inactive).

Consider `COCC(=O)N[C@@H]1C[C@@H]2O[C@@H](CO)CC[C@@H]2O[C@@H]1CCc1ccc(-c2ccccc2)cc1`, for which the CPE inhibition was 14.8% (inactive). In the case of `Cc1ccc(-c2ccc([C@H]3[C@H](CO)N4CCCCN(Cc5cncnc5)C[C@@H]34)cc2)cc1`, the CPE inhibition is -2.12% (inactive).

Consider `O=C(Cc1ccncc1)N[C@H]1CC[C@H](CCn2cc(-c3ccccc3F)nn2)O[C@@H]1CO`, for which the CPE inhibition is -5% (inactive). Consider `O=C1CCC/C=C\C[C@@H](CC(=O)N(CCO)Cc2ccccc2)C(=O)NCCO1`, for which the CPE inhibition is -1.93% (inactive). As for `COc1cccc(S(=O)(=O)N2CCCCN3[C@H](CO)[C@H](c4ccc(C#CC5CC5)cc4)[C@H]3C2)c1`, the figure is -34.9% (inactive). In the case of `O=C(Nc1ncccc1O)c1ccc(S(=O)(=O)N2CCCC2)cc1` it was -6.91% (inactive); in that of `COCC(=O)N1[C@H](CNC(=O)c2ccccn2)[C@H](c2ccccc2)[C@@H]1CO`, 35.1% (active). As for `[N-]=[N+]=Nc1ccccc1C[C@@]1(C(=O)NCc2ccccc2)N=C(c2ccc(OCCCO)cc2)O[C@@H]1c1ccccc1`, the CPE inhibition was 33.8% (active). Turning to `COC(=O)[C@]12CCCCC=C1N(Cc1cccc3ccccc13)C(=O)[C@H](CC(=O)N1CCOCC1)C2`, the CPE inhibition is 99.4% (active). Turning to `CCC(CC)COC(=O)C1=C(C)NC(=O)NC1c1ccc([N+](=O)[O-])cc1` (configuration not stated), the CPE inhibition is 4.17% (inactive).

With `O=C(C[C@H]1CC[C@@H](NC(=O)Nc2ccc(F)cc2)[C@H](CO)O1)NCc1cccc(F)c1`, the CPE inhibition was 1.45% (inactive). For the compound `C[C@H]1CN([C@@H](C)CO)C(=O)c2cc(Br)cnc2O[C@@H]1CN(C)C(=O)c1ccccc1F`, the CPE inhibition was 2.37% (inactive). `COc1ccccc1-c1sc2ccccc2c1C#CC1(O)CCCCC1`: the CPE inhibition was -3.75% (inactive). As for `C[C@H](CO)N1C[C@H](C)[C@H](CN(C)Cc2ccc(C(F)(F)F)cc2)Oc2ccc(NC(=O)CCCCCC(=O)Nc3ccccc3N)cc2CC1=O`, the CPE inhibition is 30.6% (active). In the case of `CO[C@@H]1CN(C)C(=O)c2ccc(NS(=O)(=O)c3c(C)noc3C)cc2OC[C@H](C)NC[C@@H]1C`, the CPE inhibition was -11.3% (inactive).

`CC(C)(C)OC(=O)C[C@@H]1C/C=C\C[C@@H](CC(=O)N[C@H](CO)Cc2ccccc2)C(=O)NCCOC1=O`: the CPE inhibition is -7.88% (inactive).
